# HCMV antiviral: blocks human cytomegalovirus replication; HFF cells, HCMV-luciferase reporter, 72 h; hits give low values; 4.5% of 410,000 active; activity change, negative = inhibition, % at 57.5 µM; in the data active means activity change below about -60%; inconclusive means no clear call, values can overlap the other calls; inactive means above about -39%
#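 Human foreskin fibroblasts infected with luciferase-reporter HCMV at MOI 1 PFU/cell, compounds at two doses. Luciferase measured 72 h post infection; normalized to buffer-only basal and Salinomycin (10uM) controls.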
# FMDV antiviral: blocks foot and mouth disease virus; FMDV antiviral cell-based qHTS; Potency, µM (series often up to 57.9 µM), inactives show at the top dose activity change, negative = inhibition, hits mostly inhibitors; 1.2% of 410,000 active; calls by dose curve; tested in HEK293T cells; further: read-out not given here; potency means the concentration at half of the fitted maximal effect; nearly all actives have a fitted effect of over 45% in size
# HCV inhibitor: inhibitors of hepatitis C virus infection; Huh7.5.1 HCVcc-Cre infection, luciferase reporter, 44 h; Potency, µM (highest dose often 41.8 µM), for the others: at the highest dose activity change, negative = inhibition, actives largely listed as inhibitors; 3.4% of 340,000 active; active means well fitted inhibition curve with a large enough effect; inconclusive means small, poorly fitted or top-dose-only effect, or another doubt; inactive means no such curve, though single readings can be large or run the other way; further: potency means the concentration at half of the fitted maximal effect
#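 Cells (1,000/well) were plated 4 h before compound, then infected with HCVcc-Cre virus (~0.5 moi). After 44 h further culture, infection was read as luciferase luminescence following a 15 min substrate incubation at room temperature.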
# LASV entry inh: inhibitors of Lassa virus binding or cell entry; 1.2% of 300,000 active; Potency, µM (top dose mostly 37.9 µM), for inactives: at the top dose activity change, negative = inhibition, actives largely listed as inhibitors; Lassa virus pseudotype entry inhibition, cell reporter; AID 540256; calls by dose curve; tested in HEK293 cells; further: potency means the concentration at half of the fitted maximal effect; nearly all actives have a fitted effect of over 50% in size
# MARV entry inh: Marburg virus entry inhibition. Marburg virus pseudotyped entry inhibition, cell reporter. Potency, µM (top dose mostly 37.8 µM), for inactives: top-dose activity change, negative = inhibition, usual class: inhibitors. 1.8% of 300,000 active. AID 540276; calls by dose curve; tested in HEK293 cells; further: potency means the concentration at half of the fitted maximal effect
# * marks the source's active call; other numbers are inactive results; ? = inconclusive; nt = no result given; [ ] = remark or other dose. In the library only some 7.9% were active in any assay of this set; here they are far more common. On the % scale 0 is the no-effect control and ±100 the full control effect.
SMILES,HCMV antiviral,FMDV antiviral,HCV inhibitor,LASV entry inh,MARV entry inh
CCCCN(C(=O)c1cc2c(s1)CCC2)c1c(N)n(CCCC)c(=O)[nH]c1=O,-17,-1%,11µM*,21%,8%[46.1 µM]
O=C(Nc1ccon1)c1cccn(Cc2ccccc2)c1=O,0,-15%,nt,18%[46.1 µM],nt
COc1ccccc1NC(=O)Cc1noc(CSc2cc(C)c3ccccc3n2)n1,-32,-12%,11µM*,12%,-11%
Nc1c(-c2ccccc2)c(CSc2nc3ccccc3[nH]2)nn1-c1cccc(Cl)c1,-95*,?,?,?,?
O=C1NCCN2CCC[C@H]12,nt,nt,nt,nt,19%
N#Cc1cccc(-c2ccc3c(c2)COCC(=O)N3CCN2CCOCC2)c1,-11,nt,nt,nt,nt
CC(C)(Oc1ccc(Cl)cc1)C(=O)Nc1ccncc1,-31,?,11µM*,-14%,?
CC[C@@H]1CCCCN1c1nc(-c2ccncc2)nc2ccccc12,nt,nt,nt,nt,9.2µM*
O=C(O)CSc1nnc(-c2ccc(Cl)cc2Cl)n1Cc1ccccc1,8,-14%,24%,nt,nt
O=C(OCc1nnc(-c2cccs2)o1)C1=NN(c2ccccc2)C(=O)CC1,0,12%,6%,nt,nt
CCN(CC)CCN(C(=O)c1ccc2c(c1)CCCC2)c1nc2ccc(C)cc2s1,10,?,?,?,10µM*
CCc1ccc(C2c3c(-c4cc(C)ccc4O)n[nH]c3C(=O)N2Cc2cccnc2)cc1 (stereo not drawn),-11,?,nt,?,13µM*
CCCCCCN1C[C@H](n2cc(-c3ccc(F)cc3)nn2)[C@@H](O)C[C@@H]1c1ccc(Cl)cc1,-102*,-6%,nt,nt,nt
COc1cc2c(C(=O)N3CCN(c4ccccc4)CC3)c(C)oc2cc1Br,-5,20µM*,?,?,?
CC(=O)N1CCC[C@H]1C(=O)NCC1Cc2cc(-c3cnccn3)cc(Cl)c2O1 (stereo partly drawn),nt,2%,nt,nt,nt
CN(C)CCCN(C(=O)c1ccc(S(=O)(=O)N(C)C)cc1)c1nc2cc3c(cc2s1)OCO3,-15,-4%,-26%,-7%[46.1 µM],?
COc1ccc2c(c1)-c1nc(-n3ncc(C(=O)NC[C@@H]4CCCN5CCCC[C@H]45)c3C)ncc1CC2,nt,-9%,nt,nt,nt
FC(F)(F)c1ccc(Nc2cc3c(cn2)ncn3CC2CC2)cc1,7,nt,nt,nt,nt
CC1(C)Oc2cc3oc(-c4cc(O)cc(O)c4)cc3cc2CC1O (stereo not drawn),-30,11µM*,-61%,nt,nt
O=S(=O)(c1cc(F)ccc1F)N1CCN(c2ncnc3ccccc23)CC1,?,10µM*,3.2µM*,nt,nt
CS(=O)(=O)c1sc(C#N)c2c1C(=O)CC(c1ccccc1)C2 (stereo not drawn),-104*,11µM*,?,nt,nt
COc1ccc(OC)c(NC(=O)CC2C(=O)NCCN2C(=O)c2ccccc2)c1 (stereo not drawn),11,-6%,4%,4%,-6%[46.1 µM]
COc1cc(-c2cccs2)cc(=O)c2c(C)oc(C)c12,?,nt,11µM*,-17%,-26%
Cc1cccc(N2CCN(C(=O)C3CC(=O)N(C4CCCC4)C3)CC2)c1C (stereo not drawn),-63*,?,?,-12%,?
O=C(CSc1cccc2cccnc12)N/N=C/c1cccc(O)c1,-8,-20%,?,nt,nt
SMILES,HCMV antiviral,FMDV antiviral,HCV inhibitor,LASV entry inh,MARV entry inh
CC1=CC(C)(C)Nc2ccc(OC(=O)CN3C(=O)c4ccccc4C3=O)cc21,-100*,?,25µM*,?,?
COc1cc(-c2cc(C)c3c(OC)ccc(OC)c3n2)cc2c1OCCN(Cc1cn(C)nc1C)C2,nt,-3%,nt,nt,nt
CC(C)=CCN1CCN(Cc2cnc(-c3ccccc3)s2)CC1CCO (stereo not drawn),?,-17%,-8%,nt,nt
O=C(CSc1n[nH]c(-c2ccncc2)n1)Nc1ccc(F)cc1,3,-8%,13%,9%,-6%
Cc1cc(-c2ccccc2)nc(N/N=C/c2ccc(O)cc2O)n1,-17,-11%,10µM*,-18%[46.1 µM],?
CC12CCC(O)CC1CCC1C2CCC2(C)C(C3=CC(=O)OC3)C(O)CC12O (stereo not drawn),-97*,?,?,3.2µM*,0.63µM*
